Consider 26 compounds from PubChem BioAssay (NCATS).

Test [1] addresses Calcium and integrin-binding protein 1 (Homo sapiens) (UniProt Q99828). Kind of test: Primary qHTS for Identification of Calcium Integrin Binding Protein 1 (CIB1) Competitor (AID 1508620). Also: top concentration of the series differs between compounds. In a few lines: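 Fluorescence polarization competition: GST-tagged CIB1 (1 uM final) preincubated with compound 15 min at room temperature, then FITC-labelled alphaIIb peptide (100 nM final) added. After 15 min at room temperature, polarization read at Ex 480/Em 540.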
For orientation: Quantitative high-throughput screening tests each substance at several concentrations.

The target of test [2] is Cytochrome P450 2D6 (Homo sapiens) (UniProt P10635). Kind of test: Cytochrome P450 family 2 subfamily D member 6 (CYP2D6) small molecule antagonists: luciferase biochemical (cell-free) qHTS assay (AID 1645840; active = well fitted curve in the direction sought with a large enough effect in the repeat runs; an effect the other way counts as inactive or inconclusive; also: nearly all actives have a fitted effect of over 55% in size; also: potency is read from the fitted curve at half-maximal effect). In a few lines:
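P450-Glo luminescent screen: recombinant CYP2D6 enzyme–proluciferin substrate mix preincubated with compound 10 min at room temperature, then NADPH regeneration added for 1 h at room temperature. Detection reagent added for 20 min; luciferin light read as relative luminescence units.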

Test [3] addresses Cytochrome P450 2C9 (Homo sapiens) (UniProt P11712). Kind of test: Cytochrome P450 family 2 subfamily C member 9 (CYP2C9) small molecule antagonists: luciferase biochemical (cell-free) qHTS assay (AID 1645842; active = well fitted curve in the direction sought with a large enough effect in the repeat runs; an effect the other way counts as inactive or inconclusive; also: nearly all actives have a fitted effect of over 55% in size; also: potency is read from the fitted curve at half-maximal effect). A digest of the protocol:
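Luminescence, after 20 min with luciferin detection reagent, reflected CYP2C9 turnover during a 1 h NADPH-driven reaction at 37C. Enzyme-substrate mix contained 0.4% bovine serum albumin and was preincubated with compound 10 min at room temperature.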

Test [4] in a line: Primary qHTS for inhibitors of nuclear receptor binding SET domain protein 2 (NSD2) in an isogenic RCH-ACV NSD2 p.E1099K mutant (9B) (AID 1645876). Also: nearly all actives have a fitted effect of over 70% in size. Also: potency is read from the fitted curve at half-maximal effect.
The target of test [5] is N-terminal Xaa-Pro-Lys N-methyltransferase 1 (Homo sapiens) (UniProt Q9BV86). Kind of test: Confirmatory qHTS for Inhibitors of N-terminal methyltransferase 1 (NTMT1): MTaseGlo Assay (AID 1645874). Also: nearly all actives have a fitted effect of over 65% in size. Also: potency is read from the fitted curve at half-maximal effect. In a few lines: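 qHTS format: NTMT1 125 nM, SAM 100 uM, peptide SPKRIA 1 uM final; 15 min compound preincubation, 30 min reaction at room temperature. MTase-Glo luminescence.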
Chain of N-terminal Xaa-Pro-Lys N-methyltransferase 1 (Homo sapiens) (Q9BV86 whole entry, looked up): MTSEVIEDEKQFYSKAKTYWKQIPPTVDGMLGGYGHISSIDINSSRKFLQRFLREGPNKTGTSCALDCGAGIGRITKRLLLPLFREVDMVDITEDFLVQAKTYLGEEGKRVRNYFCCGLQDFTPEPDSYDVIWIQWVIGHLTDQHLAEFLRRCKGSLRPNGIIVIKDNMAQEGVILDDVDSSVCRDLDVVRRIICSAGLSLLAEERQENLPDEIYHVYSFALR

The nature of test [6]: Primary qHTS for inhibitors of nuclear receptor binding SET domain protein 2 (NSD2) in an RCH-ACV wild type WT cells (2C) (AID 1645877). Also: nearly all actives have a fitted effect of over 70% in size. Also: potency is read from the fitted curve at half-maximal effect.

“And” between values parts separate entries of the source, which are not always exact repeats. Identical values can stand only once. Results filed as inconclusive are left out. The source made the active and inactive calls. Unless noted, calls follow the shape of the dose curve; as a rule, active = well fitted curve in the direction sought with a large enough effect; inconclusive = small, poorly fitted or top-dose-only effect, or another doubt; inactive = no such curve, though single readings can be large; an effect the other way counts as inactive or inconclusive.

Chain of Calcium and integrin-binding protein 1 (Homo sapiens) (Q99828 whole entry, looked up): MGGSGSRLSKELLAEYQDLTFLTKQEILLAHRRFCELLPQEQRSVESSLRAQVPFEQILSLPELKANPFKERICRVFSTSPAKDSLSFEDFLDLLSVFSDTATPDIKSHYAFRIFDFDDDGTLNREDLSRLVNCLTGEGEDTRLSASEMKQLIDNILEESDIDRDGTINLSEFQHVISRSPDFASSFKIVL
Chain of Cytochrome P450 2C9 (Homo sapiens) (P11712 whole entry, looked up): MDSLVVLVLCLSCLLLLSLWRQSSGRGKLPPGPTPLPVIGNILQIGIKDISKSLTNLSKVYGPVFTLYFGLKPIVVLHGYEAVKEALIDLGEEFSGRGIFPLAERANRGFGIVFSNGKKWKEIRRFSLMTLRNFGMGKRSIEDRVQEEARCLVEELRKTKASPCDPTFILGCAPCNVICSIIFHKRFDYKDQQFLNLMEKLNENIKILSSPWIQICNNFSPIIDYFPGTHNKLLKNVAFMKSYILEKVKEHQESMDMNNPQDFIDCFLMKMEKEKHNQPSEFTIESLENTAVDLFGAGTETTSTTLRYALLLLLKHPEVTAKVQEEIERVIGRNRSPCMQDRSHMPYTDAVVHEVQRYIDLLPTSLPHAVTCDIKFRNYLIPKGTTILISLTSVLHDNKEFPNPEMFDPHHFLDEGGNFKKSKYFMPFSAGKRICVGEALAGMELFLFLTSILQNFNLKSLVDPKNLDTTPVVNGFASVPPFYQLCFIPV
Chain of Cytochrome P450 2D6 (Homo sapiens) (P10635 whole entry, looked up): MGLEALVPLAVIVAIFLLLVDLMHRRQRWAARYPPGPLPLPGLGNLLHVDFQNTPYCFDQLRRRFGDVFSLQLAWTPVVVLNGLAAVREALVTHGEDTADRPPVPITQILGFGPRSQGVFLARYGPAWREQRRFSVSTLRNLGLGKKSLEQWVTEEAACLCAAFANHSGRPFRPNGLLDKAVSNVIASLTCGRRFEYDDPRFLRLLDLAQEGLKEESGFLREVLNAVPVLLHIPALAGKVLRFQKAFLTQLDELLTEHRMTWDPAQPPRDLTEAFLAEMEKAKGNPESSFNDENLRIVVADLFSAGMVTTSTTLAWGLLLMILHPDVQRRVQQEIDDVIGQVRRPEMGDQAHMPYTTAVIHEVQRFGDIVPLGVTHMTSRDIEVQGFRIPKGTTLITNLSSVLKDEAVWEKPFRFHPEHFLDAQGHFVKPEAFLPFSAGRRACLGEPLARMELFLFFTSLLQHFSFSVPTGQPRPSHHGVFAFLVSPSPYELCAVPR

`Cc1c(NC(=O)c2cc3c(s2)CCCC3)cccc1-c1cn(C)c(=O)c(Nc2ccc(C3C(=O)N(C)CCN3C)cc2)n1` (stereo not drawn): the Potency result in test [1] and in test [2] was “inactive” throughout. Besides, the results for the Potency in test [3] and in test [4] were 1.2 µM (active) and 12.9 µM (active), respectively.

As to `CCN(c1cc(-c2ccc(CN3CCOCC3)cc2)cc(C(=O)NCc2c(C)cc(C)[nH]c2=O)c1C)C1CCOCC1`, the Potency entry in test [1] and in test [4] was “inactive” in each case. In addition, the Potency in test [2] is 23.9 µM (active); in test [3], 3.38 µM (active).

For `COc1cc(-c2cn(C3CCc4c(F)cccc4N(CC(F)(F)F)C3=O)nn2)ccc1-n1cnc(C)c1` (stereo not drawn), the Potency entry in test [1] is “inactive”. For the same compound, the values for the Potency in test [2], in test [3] and in test [4] were 26.8 µM (active), 12 µM (active) and 18.3 µM (active), respectively.

Take `Cc1ccc(NC(=O)N2CCN(c3nc(N)nc4sc(-c5cccnc5)nc34)CC2)cc1`: the Potency entry in test [1] and in test [5] was “inactive” throughout. Besides, the Potency in test [2] is 13.5 µM (active); in test [3] it was 3.01 µM (active); in test [4], 0.258 µM (active); in test [6], 0.23 µM (active).

`O=C(Nc1ccc(CN2CCOCC2)cc1)c1ccc(-c2cccc(Cl)c2)o1`: the Potency entry in test [1] was “inactive”. In addition, the Potency was 15.1 µM (active) in test [2], 19 µM (active) in test [3], 16.3 µM (active) in test [4] and 11.5 µM (active) in test [6].

For the compound `COc1cc2ncnc(Oc3ccc(CC(=O)Nc4cnn(C(C)C)c4)cc3)c2cc1OC`, the Potency entry in test [1] and in test [2] was “inactive” in each case. Besides, the Potency is 13.5 µM (active) in test [3] and 16.3 µM (active) in test [4].

Regarding `CCC(C)CNCC(=O)N1CCC2SC=CC2C1COc1cccc(C)c1` (stereo not drawn), the Potency result in test [1] is “inactive”. Besides, the Potency in test [2] is 0.0756 µM (active); in test [3] it was 12 µM (active); in test [4] it was 23 µM (active).

Consider `CCO[C@H]1CN(C2CCC(O)(c3ccc4c(c3)OCO4)CC2)C[C@@H]1NC(=O)CNC(=O)c1cccc(C(F)(F)F)c1` (stereo partly drawn), for which the Potency entry in test [1] and in test [4] was “inactive” throughout. The Potency was 3.38 µM (active) in test [2] and 12 µM (active) in test [3].

As to `CCCCC1CCC(c2nc(-c3ccncc3)no2)CC1` (stereo not drawn), the Potency entry in test [1] and in test [4] was “inactive” throughout. Also, the results for the Potency in test [2] and in test [3] were 0.536 µM (active) and 5.35 µM (active), respectively.

As for `O=C(Nc1cc(C(F)(F)F)ccc1N1CCCCC1)c1ccncc1`, the Potency entry in test [1] is “inactive”. Also, the Potency in test [2] is 8.49 µM (active); in test [3] it was 2.13 µM (active).

Consider `Nc1cccc(CNC(=O)c2ccc(Oc3ccc(OCc4cccc(F)c4)cc3)nc2)c1`, for which the Potency result in test [1] and in test [2] was “inactive” throughout. For the same compound, the Potency in test [3] is 9.52 µM (active); in test [4], 11.5 µM (active).

Consider `CCCc1cc(C)n(C)c(=O)c1CN(C)C(=O)c1cc(-c2ccc(N3CCN(C(C)C)CC3)nc2)cc2c1cnn2C(C)C`, for which the Potency entry in test [1], in test [2] and in test [4] was “inactive” in each case. Further, in test [3], the Potency is 0.601 µM (active).

In the case of `CN1CCC(NC(=O)c2cc(-c3c(O)cc(O)cc3Oc3ccc([N+](=O)[O-])cc3)on2)CC1`, the Potency entry in test [1] and in test [2] was “inactive” in each case. In addition, the Potency in test [3] is 12 µM (active); in test [4] it was 0.23 µM (active).

Consider `NCCOc1cc(C(=O)Nc2cc(OCCN)c3ccccc3n2)nc(C(=O)Nc2cc(OCCN)c3ccccc3n2)c1`, for which the Potency entry in test [1], in test [2] and in test [3] was “inactive” each time. The Potency in test [5] was 43.5 µM (active); in test [4] it was 4.09 µM (active) and 7.42 µM (active); in test [6] it was 5.78 µM (active) and 8.33 µM (active).

As to `CN(C)CCN(Cc1ccccc1)C(=O)c1cc(-c2ccc(F)cc2)n2nc(C(C)(C)C)cc2n1`, in test [1], the Potency result was “inactive”. In addition, the Potency is 16.9 µM (active) in test [2], 16.9 µM (active) in test [3], 3.25 µM (active) in test [4] and 2.9 µM (active) in test [6].

For `COc1ccc(-c2csc(NC(=O)[C@H]3CCCCN3S(=O)(=O)c3ccc(C)cc3)n2)cc1`, the Potency result in test [1] and in test [2] was “inactive” throughout. The Potency in test [3] was 2.13 µM (active); in test [4], 18.3 µM (active).

Take `CN(C)C(=O)Nc1cc(-c2ccccc2)ccc1N(C)C`: the Potency result in test [1], in test [2], in test [5] and in test [6] was “inactive” throughout. In test [3], the Potency is 15.1 µM (active).

Regarding `CCn1c(=O)c(-c2ccc(-c3cncs3)cc2Cl)cc2cnc(Nc3ccc(N4CCN(C)CC4)cc3)nc21`, the Potency entry in test [1] and in test [2] was “inactive” throughout. In addition, the results for the Potency in test [3], in test [4] and in test [6] were 6.01 µM (active), 2.31 µM (active) and 2.59 µM (active), respectively.

As for `C[C@@H](NC(=O)C(=O)c1c[nH]c2ccc([N+](=O)[O-])cc12)c1ccccc1`, the Potency entry in test [1], in test [2], in test [3] and in test [4] was “inactive” in each case.

For the compound `COc1cc2c(Nc3cc(F)c(Cl)c(Cl)c3)ncnc2cc1OCC1CCCN(C)CCC1`, the Potency result in test [1] was “inactive”. In addition, the Potency is 16.9 µM (active) in test [2]; 19 µM (active) in test [3]; 31.6 µM (active) in test [5]; 3.25 µM (active) in test [4]; 5.15 µM (active) in test [6].

With `O=C1c2ccc(Nc3ccc(F)cc3F)cc2CCc2ccc(OCC(O)CO)cc21` (stereo not drawn), the Potency entry in test [1] is “inactive”. Besides, the Potency in test [2] was 26.8 µM (active); in test [3], 6.01 µM (active); in test [4] it was 16.3 µM (active).

Take `CC(C)[C@@H](c1ccc(C(F)(F)F)cc1CN(Cc1cc(C(F)(F)F)cc(C(F)(F)F)c1)c1nnn(C)n1)N1CCC(C(=O)O)CC1`: the Potency result in test [1] was “inactive”. Also, the Potency in test [2] was 12 µM (active); in test [3] it was 15.1 µM (active); in test [4], 25.8 µM (active).

Consider `O=S(=O)(c1ccc(Cl)cc1)N1CCN(c2ccnc3cc(Cl)ccc23)CC1`, for which, in test [1], the Potency entry was “inactive”. In addition, the Potency was 8.49 µM (active) in test [2] and 2.39 µM (active) in test [3].

Regarding `O=C(Nc1ccc(Cl)cc1)C1CCCN(C(=O)c2cccc(-c3ccco3)c2)C1` (stereo not drawn), the Potency result in test [1] was “inactive”. In addition, the Potency in test [2] was 13.5 µM (active); in test [3], 15.1 µM (active); in test [4], 14.5 µM (active); in test [6], 23 µM (active).

On to `C=C(C)[C@@H]1CC=C(COC(=O)NC(=O)c2ncn3c(=O)n(C)nnc23)CC1`, for which the Potency entry in test [1], in test [2], in test [3] and in test [4] was “inactive” each time.

On to `CC(C)c1ccc(-c2cc(=O)c3ccccc3o2)cc1`, for which the Potency entry in test [1] was “inactive”. Besides, the Potency in test [2] was 15.1 µM (active); in test [3], 5.35 µM (active); in test [4], 23 µM (active).
